# Inconclusive results are not listed. Unmarked numbers belong to inactive results. The source made the active and inactive calls. The call rests on the fitted dose curve; in most records, active means well fitted inhibition curve with a large enough effect; inconclusive means small, poorly fitted or top-dose-only effect; inactive means flat fitted curve, though single readings scatter.
# Tests used:
# [1] = Drug repurposing screens with cells derived from glioblastoma tumor samples (AID 1345199); settings: GBM patient neurospheres viability, ATP luminescence, 48 h; further: nearly all actives have a fitted effect of over 40% in size
# Outline: (§1)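 Primary testing used CD133+ neurospheres from four GBM patients, seven concentrations, 48 h exposure and ATP-based viability; confirmation added three slower-growing patient lines.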
# [2] = tested on: astro; assay: as above; settings: viability, ATP luminescence, 48 h; series mostly up to 45.9 µM
# Outline: as §1
# [3] = at 45.9 µM (top of the series), tumour line B
# [4] = at 45.9 µM (top of the series), tumour line D
# [5] = at 46 µM (top of the series), tumour line A
# [6] = at 46.1 µM (top of the series), tumour line C
# [7] = at 20 µM (top of the series), tumour line C
# [8] = at 21.2 µM (top of the series), tumour line B
# [9] = at 21.2 µM (top of the series), tumour line D
# [10] = at 21.3 µM (top of the series), tumour line A
# On the % scale 0 is the no-effect control and ±100 the full control effect; potency means the concentration at half of the fitted maximal effect.
compound,measurement,setting,value
N[C@H](CC(=O)O)C(=O)O,"activity, negative = cell killing",[1]; [3],13.2%
same,"activity, negative = cell killing",[1]; [4],11.3%
same,"activity, negative = cell killing",[1]; [5],11.8%
same,"activity, negative = cell killing",[1]; [6],-1.3%
same,Potency,[2],inactive
C=CCOc1ccc(CC(=O)O)cc1Cl,"activity, negative = cell killing",[1]; [3],0.88%
same,"activity, negative = cell killing",[1]; [4],1.11%
same,"activity, negative = cell killing",[1]; [5],-23%
same,"activity, negative = cell killing",[1]; [6],0.211%
same,Potency,[2],inactive
CCCc1nc(C(C)(C)O)c(C(=O)OCc2oc(=O)oc2C)n1Cc1ccc(-c2ccccc2-c2nn[nH]n2)cc1,"activity, negative = cell killing",[1]; [3],-17.3%
same,"activity, negative = cell killing",[1]; [4],-13.8%
same,"activity, negative = cell killing",[1]; [5],-13%
same,"activity, negative = cell killing",[1]; [6],-13.1%
same,Potency,[2],inactive
C/C=C/C=C/C(=O)O,"activity, negative = cell killing",[1]; [3],2.26%
same,"activity, negative = cell killing",[1]; [4],-15.1%
same,"activity, negative = cell killing",[1]; [5],-7.83%
same,"activity, negative = cell killing",[1]; [6],-7.57%
same,Potency,[2],inactive
CCC(O)c1ccccc1 (stereo not given),"activity, negative = cell killing",[1]; [3],-1.17%
same,"activity, negative = cell killing",[1]; [4],0.662%
same,"activity, negative = cell killing",[1]; [5],-1.63%
same,"activity, negative = cell killing",[1]; [6],4.78%
same,Potency,[2],inactive
CN[C@@H]1[C@H](O[C@H]2[C@H](O[C@H]3[C@H](O)[C@@H](O)[C@H](N=C(N)N)[C@@H](O)[C@@H]3N=C(N)N)O[C@@H](C)[C@]2(O)C=O)O[C@@H](CO)[C@H](O)[C@H]1O,"activity, negative = cell killing",[1]; [3],1.28%
same,"activity, negative = cell killing",[1]; [4],-18.9%
same,"activity, negative = cell killing",[1]; [5],-12%
same,"activity, negative = cell killing",[1]; [6],-1.08%
same,Potency,[2],inactive
CC(=O)N[C@@H]1C(O[C@H]2O[C@H](C(=O)O)C(O)[C@H](O)[C@H]2O)[C@H](O)[C@@H](CO)O[C@H]1O[C@@H]1C(C(=O)O)O[C@@H](O[C@H]2[C@H](O)[C@@H](CO)OC(O)[C@@H]2NC(C)=O)[C@H](O)[C@H]1O (stereo not given in full),"activity, negative = cell killing",[1]; [3],-6.99%
same,"activity, negative = cell killing",[1]; [4],-9.84%
same,"activity, negative = cell killing",[1]; [5],-10.4%
same,"activity, negative = cell killing",[1]; [6],-7.36%
same,Potency,[2],inactive
CC(C)c1ncc([N+](=O)[O-])n1C,"activity, negative = cell killing",[1]; [3],-8.02%
same,"activity, negative = cell killing",[1]; [4],-13.9%
same,"activity, negative = cell killing",[1]; [5],-13.9%
same,"activity, negative = cell killing",[1]; [6],-14.5%
same,Potency,[2],inactive
CCCCCCOC(=O)c1cccnc1,"activity, negative = cell killing",[1]; [3],14.4%
same,"activity, negative = cell killing",[1]; [4],7.42%
same,"activity, negative = cell killing",[1]; [5],-5.32%
same,"activity, negative = cell killing",[1]; [6],1.85%
same,Potency,[2],inactive
OCCCNc1ccccc1,"activity, negative = cell killing",[1]; [3],1.67%
same,"activity, negative = cell killing",[1]; [4],-0.692%
same,"activity, negative = cell killing",[1]; [5],-52.2%
same,"activity, negative = cell killing",[1]; [6],-9.32%
same,Potency,[2],inactive
O=C(OCc1ccccc1)c1cccnc1,"activity, negative = cell killing",[1]; [3],-17.7%
same,"activity, negative = cell killing",[1]; [4],-1.76%
same,"activity, negative = cell killing",[1]; [5],-18.6%
same,"activity, negative = cell killing",[1]; [6],7.49%
same,Potency,[2],inactive
O=C(O)c1ccc(NC2OC[C@@H](O)[C@H](O)[C@H]2O)cc1 (stereo not given in full),"activity, negative = cell killing",[1]; [3],-2.93%
same,"activity, negative = cell killing",[1]; [4],0.684%
same,"activity, negative = cell killing",[1]; [5],-26.5%
same,"activity, negative = cell killing",[1]; [6],-13.1%
same,Potency,[2],inactive
NC[C@H]1O[C@H](O[C@H]2[C@H](O)[C@@H](O[C@H]3O[C@H](CO)[C@@H](O)[C@H](N)[C@H]3O)[C@H](N)C[C@@H]2N)[C@H](O)[C@@H](O)[C@@H]1O,"activity, negative = cell killing",[1]; [7],3.71%
same,"activity, negative = cell killing",[1]; [8],-14.2%
same,"activity, negative = cell killing",[1]; [9],0.603%
same,"activity, negative = cell killing",[1]; [10],-23.6%
same,Potency,[2],inactive
CC(C)[C@H](N)C(=O)OCC(CO)OCn1cnc2c(=O)[nH]c(N)nc21 (stereo not given in full),"activity, negative = cell killing",[1]; [3],-16.2%
same,"activity, negative = cell killing",[1]; [4],-11.6%
same,"activity, negative = cell killing",[1]; [5],-27%
same,"activity, negative = cell killing",[1]; [6],-25.2%
same,Potency,[2],inactive
CSCCC(N)C(=O)O (stereo not given),"activity, negative = cell killing",[1]; [3],-9.94%
same,"activity, negative = cell killing",[1]; [4],-6.77%
same,"activity, negative = cell killing",[1]; [5],-11.9%
same,"activity, negative = cell killing",[1]; [6],-3.8%
same,Potency,[2],inactive
CNCC(O)c1ccc(OC(=O)C(C)(C)C)c(OC(=O)C(C)(C)C)c1 (stereo not given),"activity, negative = cell killing",[1]; [7],5.42%
same,"activity, negative = cell killing",[1]; [8],-16.5%
same,"activity, negative = cell killing",[1]; [9],-22.8%
same,"activity, negative = cell killing",[1]; [10],-18%
same,Potency,[2],inactive
CC(C)N1CCN(c2ccc(OC[C@H]3CO[C@](Cn4cncn4)(c4ccc(Cl)cc4Cl)O3)cc2)CC1,"activity, negative = cell killing",[1]; [7],-6.28%
same,Potency,[1]; tumour line A,2.51 µM (active)
same,Potency,[1]; tumour line B,14.1 µM (active)
same,Potency,[1]; tumour line D,10 µM (active)
same,Potency,[2],inactive
O=C(O)/C=C/c1ccccc1,"activity, negative = cell killing",[1]; [3],-13.6%
same,"activity, negative = cell killing",[1]; [4],12.4%
same,"activity, negative = cell killing",[1]; [5],-20.1%
same,"activity, negative = cell killing",[1]; [6],7.51%
same,Potency,[2],inactive
O=C(O)[C@H]1CN(C/C=C/P(=O)(O)O)CCN1,"activity, negative = cell killing",[1]; [3],-1.77%
same,"activity, negative = cell killing",[1]; [4],1.08%
same,"activity, negative = cell killing",[1]; [5],-25.5%
same,"activity, negative = cell killing",[1]; [6],-5.57%
same,Potency,[2],inactive
CCCCCCCCCCCCCC(=O)OCC(COP(=O)([O-])OCC[N+](C)(C)C)OC(=O)CCCCCCCCCCCCC (stereo not given),"activity, negative = cell killing",[1]; [3],-7.07%
same,"activity, negative = cell killing",[1]; [4],3.06%
same,"activity, negative = cell killing",[1]; [5],-21.5%
same,"activity, negative = cell killing",[1]; [6],-13.4%
same,Potency,[2],inactive
CC(C)(C)NCC(O)CSc1nc(-c2ccc(C(N)=O)s2)cs1 (stereo not given),"activity, negative = cell killing",[1]; [3],-20.2%
same,"activity, negative = cell killing",[1]; [4],-9.92%
same,"activity, negative = cell killing",[1]; [6],-12.2%
same,Potency,[1]; tumour line A,17.8 µM (active)
same,Potency,[2],inactive

# — PubChem BioAssay (NCATS)
